Screening results from PubChem BioAssay.
This is a sample that favours compounds with a hit; in the whole collection about 1.3% have one here.
VACV mCherry inh – qHTS for Stage-Specific Inhibitors of Vaccinia Orthopoxvirus: mCherry Reporter Primary qHTS. hit rate 0.63% among 310,000. Potency, µM (titrated, usually from 36.5 µM), without a hit: at the top dose activity change, negative = inhibition, actives largely listed as inhibitors. AID 720579, 2013. Vaccinia virus mCherry reporter infection, fluorescence; calls by dose curve; tested in A549 cells; note: % is set by controls: 0 for no effect and ±100 for the full control effect; nearly all actives have a fitted effect of over 35% in size
AmpC no deterg – qHTS Inhibitors of AmpC Beta-Lactamase (assay without detergent); P00811; hit rate 0.52% among 330,000; AmpC nitrocefin hydrolysis, absorbance 480 nm, 0.0001% Triton; Potency, µM (series often up to 57.1 µM), for inactives: top-dose activity change, negative = inhibition, actives largely listed as inhibitors; AID 485341, 2010;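 note: plate controls were no compound for no effect and no enzyme for full effect; nearly all actives have a fitted effect of over 20% in size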
Target sequence (P00811 whole entry, looked up): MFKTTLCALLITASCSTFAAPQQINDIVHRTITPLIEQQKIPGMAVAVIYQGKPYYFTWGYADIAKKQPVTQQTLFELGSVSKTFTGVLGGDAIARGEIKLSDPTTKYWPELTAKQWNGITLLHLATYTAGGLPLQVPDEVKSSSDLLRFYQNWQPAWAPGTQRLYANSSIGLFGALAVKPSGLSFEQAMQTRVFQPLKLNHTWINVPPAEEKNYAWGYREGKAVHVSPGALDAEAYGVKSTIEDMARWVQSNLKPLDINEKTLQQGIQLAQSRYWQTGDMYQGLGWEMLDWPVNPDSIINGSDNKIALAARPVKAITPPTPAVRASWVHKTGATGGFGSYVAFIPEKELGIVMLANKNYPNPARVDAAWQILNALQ
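20 mM phosphate pH 7.0 + 0.01% (detergent screen) or 0.0001% Triton X-100; 5.3 nM AmpC reagent; cpd preinc 15 min RT; nitrocefin (800 uM stock) to start; A480 q20 s × 4 min; Activity was normalised to no-enzyme and no-compound control wells.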
AMA1-RON2 inh – qHTS for Inhibitors of AMA1-RON; Towards Development of Antimalarial Drug Lead: Primary Screen; AlphaScreen AMA1-biotinylated RON2 peptide binding; Plasmodium falciparum AMA1 (3D7) - RON2 peptide interaction; AID 720542, 2013; hit rate 0.2% among 360,000; Potency, µM (doses to about 58.2 µM), for inactives: at the top dose activity change, negative = inhibition, most hits filed as inhibitors;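 note: 0% = vehicle wells and -100% = peptide control; nearly all actives have a fitted effect of over 45% in size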
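AMA1 (3D7) with his tag at 25 nM final met compounds first, then biotinylated RON2 peptide at 25 nM; detection used donor plus acceptor beads, 10 µg/mL apiece, read by AlphaScreen after 30 min at room temperature.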
SARS PLpro yeast – qHTS of Yeast-based Assay for SARS-CoV PLP; Potency, µM (top dose mostly 32.9 µM), for the others: top-dose activity, positive = growth rescue, actives largely listed as activators; S. cerevisiae expressing SARS-CoV PLpro, growth rescue; hit rate 0.19% among 330,000; calls by dose curve; note: 0% is about no effect; nearly all actives have a fitted effect of over 55% in size
AmpC detergent – qHTS Inhibitors of AmpC Beta-Lactamase (assay with detergent); P00811; AmpC hydrolysis of nitrocefin, absorbance 480 nm, 0.01% Triton; Potency, µM (series often up to 114 µM), for inactives: at the highest dose activity change, negative = inhibition, hits mostly inhibitors; hit rate 0.041% among 370,000;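 note: 0% = no-compound wells and -100% = no-enzyme wells; nearly all actives have a fitted effect of over 25% in size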
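AmpC (5.3 nM in the dispensed reagent) in 20 mM phosphate pH 7.0 with 0.01% (detergent screen) or 0.0001% Triton X-100 was preincubated with compounds for 15 min at room temperature. Nitrocefin was then added from an 800 uM solution, and hydrolysis was followed at 480 nm.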
Vaccinia Venus – qHTS for Stage-Specific Inhibitors of Vaccinia Orthopoxvirus: Venus Reporter Primary qHTS | Vaccinia virus Venus reporter expression, fluorescence | Potency, µM (series often up to 36.5 µM), without a hit: at the highest dose activity change, negative = inhibition, actives largely listed as inhibitors | hit rate 0.46% among 330,000 | AID 720580, 2013; calls by dose curve; tested in A549 cells; note: % is set by controls: 0 for no effect and ±100 for the full control effect; nearly all actives have a fitted effect of over 30% in size
* marks the source's active call; other numbers are inactive results; [ ] = dose if it differs, or a comment. Unless noted, calls come from the whole dose curve; as a rule, active = well fitted curve in the direction sought with a large enough effect; inconclusive = small, poorly fitted or top-dose-only effect, or another doubt; inactive = no such curve, though single readings can be large; an effect the other way counts as inactive or inconclusive. Potency is the fitted concentration of half-maximal effect.

CCn1nc(-c2ccccc2C)nc2c(=O)n(C)c(=O)nc1-2 was read as VACV mCherry inh 5.6µM* and Vaccinia Venus 6.3µM*.
CCC1C/C(=C\c2cc(OC)c(OC)cc2OC)C(=O)/C(=C/c2cc(OC)c(OC)cc2OC)C1 (stereo not given) was read as AmpC no deterg 78%, AMA1-RON2 inh 22µM*, SARS PLpro yeast 0% and AmpC detergent -2%.
For O=C(Nc1ccccc1)c1cc2ccccc2c(=O)s1 the results were VACV mCherry inh -6%, AmpC no deterg -19%, AMA1-RON2 inh 7%, SARS PLpro yeast -26%, AmpC detergent 89µM* and Vaccinia Venus -3%.
Screening CN1CCN(c2ccc(CNC(=O)c3cccc4c(-c5ccc(F)c(F)c5)coc34)cc2)CC1 returned VACV mCherry inh inconclusive, AMA1-RON2 inh 14µM* and Vaccinia Venus inconclusive.
Cc1ccc2oc(C(=O)N(Cc3ccc(N(C)C)cc3)C3CCS(=O)(=O)C3)c(C)c2c1 (stereo not given) was read as VACV mCherry inh inactive, AmpC no deterg 110%, AMA1-RON2 inh 28µM*, SARS PLpro yeast -10%, AmpC detergent -7% and Vaccinia Venus -15%.
Screening COc1ccc(NC(=O)Cc2csc(COc3cccc(C)c3)n2)c(OC)c1 returned VACV mCherry inh -15%, AmpC detergent 7% and Vaccinia Venus -5%.
Screening CCn1nc(-c2cccs2)nc2c(=O)n(C)c(=O)nc1-2 returned AmpC no deterg -12%, AMA1-RON2 inh 0%, SARS PLpro yeast -30%, AmpC detergent -7% and Vaccinia Venus 0.79µM*.
Screening COc1ccc(C(=O)NCCN(C)C)c2nc3ccccc3cc12 returned VACV mCherry inh 1µM*, AMA1-RON2 inh 4% and Vaccinia Venus 6.3µM*.
`Cc1ccccc1C1(CC(=O)N2CCOCC2)CC(=O)N(Cc2cccnc2)C1=O` (stereo not given) gave VACV mCherry inh -5% and Vaccinia Venus 0%.
For COc1ccc(C(Nc2cc(C)ccn2)c2ccc3ccc(C)nc3c2O)cc1 (stereo not given) the results were VACV mCherry inh -12%, AmpC no deterg -5%, AMA1-RON2 inh 48%, SARS PLpro yeast 21%, AmpC detergent -2% and Vaccinia Venus -4%.
Screening O=C(CSc1nnc(NC2CCCCC2)s1)Nc1ccc2c(c1)C(=O)c1ccccc1C2=O returned AmpC no deterg -37%, AMA1-RON2 inh -1%, SARS PLpro yeast 1% and AmpC detergent -3%.
`Cc1cccc(NC(=S)/N=C(\N)Nc2nc(C)c3ccccc3n2)c1` gave VACV mCherry inh inconclusive, AmpC no deterg -33%, AMA1-RON2 inh 65%, SARS PLpro yeast inconclusive, AmpC detergent 0% and Vaccinia Venus -20%.
Screening COc1ccc(CN2CCCC(n3cc(C(=O)N4CCCCC4)nn3)C2)c(OC)c1C (stereo not given) returned VACV mCherry inh -7% and Vaccinia Venus 7%.
Screening COC(=O)c1cc(CNC(=O)c2ccncc2)cc(NC(=O)c2ccccc2Cl)c1 returned VACV mCherry inh -6% and Vaccinia Venus -9%.
`CCc1c(C)sc(NC(=O)c2cccs2)c1C#N` gave VACV mCherry inh inactive, AmpC no deterg -27%, AMA1-RON2 inh 10%, SARS PLpro yeast -8%, AmpC detergent 2% and Vaccinia Venus -6%.
